Compound activity as filed in PubChem.
Tau fluor cs – Counterscreen qHTS for Inhibitors of Tau Fibril Formation, Fluorescence Polarization. tau K18 P301L Alexa594 fluorescence, heparin fibrillization. Potency, µM (doses to about 57.7 µM). 0.93% of 280,000 active. AID 1463, 2008; note: nearly all actives have a fitted effect of over 55% in size
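Human K18 P301L tau (15 uM unlabeled plus 0.24 uM Alexa 594-labeled, final) in 100 mM sodium acetate pH 7 was mixed with compound and 20 uM heparin and incubated 6 hr at 37 C.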
TRb-SRC2 inh – qHTS for Inhibitors of the Interaction of Thyroid Hormone Receptor and Steroid Receptor Coregulator 2. Thyroid hormone receptor beta (Homo sapiens), P10828. Potency, µM (highest dose often 106 µM), usual class: inhibitors. AID 1469, 2008. TRbeta-SRC2 peptide binding, fluorescence polarization; receptor liganded with 1 µM T3. 0.065% of 280,000 active; note: nearly all actives have a fitted effect of over 50% in size
Target sequence (P10828 whole entry, looked up): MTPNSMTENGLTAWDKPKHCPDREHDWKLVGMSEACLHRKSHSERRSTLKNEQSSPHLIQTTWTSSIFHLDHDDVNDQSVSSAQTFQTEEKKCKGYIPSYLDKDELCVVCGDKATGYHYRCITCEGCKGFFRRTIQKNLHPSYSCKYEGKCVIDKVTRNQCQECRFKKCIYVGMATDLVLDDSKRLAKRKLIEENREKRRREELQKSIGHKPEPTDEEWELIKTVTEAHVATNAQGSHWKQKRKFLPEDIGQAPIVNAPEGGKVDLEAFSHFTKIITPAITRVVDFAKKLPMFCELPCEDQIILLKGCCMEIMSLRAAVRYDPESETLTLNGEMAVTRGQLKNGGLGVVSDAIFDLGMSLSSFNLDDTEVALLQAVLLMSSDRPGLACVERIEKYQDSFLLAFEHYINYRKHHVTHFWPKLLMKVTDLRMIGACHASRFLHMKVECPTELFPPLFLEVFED
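Human TRb LBD (0.6 uM) plus Texas Red-labeled SRC2 peptide (20 nM), 1uM T3, 5% DMSO, 5 hr at ambient temperature. Decreased polarization (555/632 nm) flags inhibition; data normalized to free and bound peptide controls.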
TR SRC2 fluor cs – Total Fluorescence Counterscreen for Inhibitors of the Interaction of Thyroid Hormone Receptor and Steroid Receptor Coregulator 2. TRb/SRC2 Texas Red total fluorescence interference. Potency, µM (series often up to 106 µM). 0.29% of 280,000 active. AID 1479, 2009; active = well fitted curve in either direction with a large enough effect; inconclusive = small, poorly fitted or top-dose-only effect
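Flags fluorescent or light-absorbing compounds by total fluorescence, S + 2P, at 555 nm excitation and 632 nm emission. Mixture: 20 nM Texas Red SRC2 peptide, 0.6 uM human TRb LBD, 1 uM T3, 5% DMSO; compound exposure 5 h at ambient temperature.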
PNC inhibitor – High Content Assay for Compounds that inhibit the Assembly of the Perinucleolar Compartment; 3.1% of 140,000 active; activity change (PNC), negative = inhibition, % at 10 µM; AID 2417, 2010; PC3M PTB-GFP, PNC prevalence imaging, 16 h; active compounds read low;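 active = readout at or below -70, meaning at least 70% loss of cells showing the perinucleolar compartment, a nuclear body marking cancer cells; inconclusive = readout between -30 and a set limit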
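PC3M cells stably expressing PTB-GFP, 750–1000 cells/well, treated 16 h at 37 °C with compound (23 nl of library stock), in duplicate. After paraformaldehyde fixation and Hoechst stain, imaged at 20x; PNC prevalence scored by image analysis.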
Tau ThT inhib – qHTS for Inhibitors of Tau Fibril Formation, Thioflavin T Binding; Microtubule-associated protein tau (Homo sapiens), P10636; recombinant tau K18 P301L (four-repeat tau fragment), heparin-induced fibrillization, ThT fluorescence; Potency, µM (titrated, usually from 57.4 µM), hits mostly inhibitors; 2.1% of 270,000 active; AID 1460, 2008; note: nearly all actives have a fitted effect of over 55% in size
Target sequence (P10636 561-689 P618L limits assumed): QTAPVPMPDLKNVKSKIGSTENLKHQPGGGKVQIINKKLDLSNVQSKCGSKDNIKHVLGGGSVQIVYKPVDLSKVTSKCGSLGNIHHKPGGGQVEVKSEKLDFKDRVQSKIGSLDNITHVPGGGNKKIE
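Tau K18 P301L fragment (15 uM unlabeled plus 0.24 uM Alexa 594-labeled) in 100 mM sodium acetate pH 7 with compound, fibrillization induced by 20 uM heparin for 6 hr at 37 C. Thioflavin T (30 uM) added, fluorescence read after 1 hr (ex 450, em 510 nm).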
Tau fibril FP – qHTS for Inhibitors of Tau Fibril Formation, Fluorescence Polarization; K18 P301L tau heparin fibrillization, Alexa594 FP, 6 h; Potency, µM (top dose mostly 57.7 µM), actives largely listed as inhibitors; 0.39% of 280,000 active; note: nearly all actives have a fitted effect of over 55% in size
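FP of Alexa 594-tau after heparin (20 uM) induction. Substrate: human K18 P301L, 15 uM unlabeled, 0.24 uM labeled. Buffer 100 mM sodium acetate pH 7. 6 hr, 37 C.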
Numbers stand for hits; i = inactive; ? = inconclusive; nt = not tested or not shown; [ ] = dose if it differs, or a comment. Sampled rows, rich in hits. Any-hit rate of the full collection: about 4.6%. Unless noted, calls come from the whole dose curve; as a rule, active = well fitted curve in the direction sought with a large enough effect; inconclusive = small, poorly fitted or top-dose-only effect, or another doubt; inactive = no such curve, though single readings can be large; an effect the other way counts as inactive or inconclusive.

SMILES	Tau fluor cs	TRb-SRC2 inh	TR SRC2 fluor cs	PNC inhibitor	Tau ThT inhib	Tau fibril FP
Nc1nc(NCc2ccco2)nc(Nc2ccccc2)c1[N+](=O)[O-]	i	i	i	nt	i	i
O=C1CCCCCN1Sc1ccccc1	i	i	i	i	14µM	?
CC(=O)OCCN(C)c1cc(SC(C)C)c2nonc2c1[N+](=O)[O-]	?	i	i	nt	14.1µM	i
CCOC(=O)C1(C)C(C(=O)OC)=C(c2ccc(OC)cc2)c2ccccc2N1C(=O)OC (stereo not given)	i	i	i	nt	i	i
c1nc2nc3c(c(N4CCOCC4)n2n1)CCCC3	i	i	i	-107	i	i
COC(=O)c1cc(Nc2cc(C)nc3ncnn23)cc(C(=O)OC)c1	i	i	i	i	i	i
O=C(Cn1cc(/C=N/NC(=O)c2cccc3ccccc23)c2ccccc21)Nc1ccc(F)cc1	?	i	i	nt	i	i
CCOC(=O)CNC(=O)/C=C/c1ccc2c(c1)OCO2	i	i	i	nt	i	i
CCOC(=O)N1CCC(NC(=O)C2CCN(C(=O)N3CC(C)Oc4ccc(C)cc43)CC2)CC1 (stereo not given)	i	i	i	?	i	i
COc1ccc2c(c1)Cc1sc(NC(=O)c3ccco3)nc1-2	?	i	i	i	?	i
O=C(Nc1ccc(Br)cc1F)C1CCCO1 (stereo not given)	i	i	i	i	i	i
CN1CCc2c(sc3c2C(=O)NC(c2ccccn2)N3)C1 (stereo not given)	i	10µM	45µM[fluorescent]	?	i	?
CC(/C=N/n1cnnc1)=C\c1ccco1	i	i	i	-100	?	i
COc1ccc(NC(=O)CSc2c(C)n[nH]c2C)cc1	i	i	i	i	i	i
O=S(=O)(Nc1ccccc1O)c1ccc(-c2ccccc2)cc1	?	i	i	nt	i	i
COc1ccc(C2c3c(oc4ccccc4c3=O)C(=O)N2c2ccccn2)cc1OC (stereo not given)	i	i	i	nt	i	i
Clc1ccc(-c2csc(N/N=C/c3cccnc3)n2)c(Cl)c1	?	i	i	i	?	?
CN(C(=O)COC(=O)CNC(=O)C12CC3CC(CC(C3)C1)C2)C1CCS(=O)(=O)C1 (stereo not given)	i	i	i	-121.5	i	i
Cc1c(Br)c([N+](=O)[O-])nn1CCCC(=O)Nc1sc2c(c1C(N)=O)CCC(C)C2 (stereo not given)	i	i	i	?	?	i
COc1ccc2c(c1)sc(N)[n+]2Cc1cc(C)cc2cccnc12	i	i	i	?	i	i
O=C(Cc1ccc(F)cc1)N/N=C/c1ccccn1	i	i	i	-113	i	i
COc1ccc2[nH]cc(CCNC(=O)Nc3c(C)cccc3C)c2c1	i	i	i	nt	i	i
C#CCN1C(=O)S/C(=C/C=C/c2ccc(N(C)C)cc2)C1=O	i	?	?	?	1.6µM	?
Nc1nc2c(c(=O)[nH]1)C(c1cccc3ccccc13)C1=C(N2)c2ccccc2C1=O (stereo not given)	?	i	i	nt	10µM	i
Cc1cc(N2CCOCC2)ccc1/C=C\[N+](=O)[O-]	?	i	i	?	11µM	i
SMILES	Tau fluor cs	TRb-SRC2 inh	TR SRC2 fluor cs	PNC inhibitor	Tau ThT inhib	Tau fibril FP
CCSc1nnc(NC(=O)CSC2=NN3CCCC(=O)N=C3S2)s1	i	i	i	nt	i	i
CN1C/C(=C\c2ccc(N3CCOCC3)cc2)C(=O)/C(=C/c2ccc(N3CCOCC3)cc2)C1	i	i	i	i	0.631µM	i
COc1ccc(-n2c(=S)[nH]c3cc(C(=O)Nc4cccc(C)c4)ccc3c2=O)cc1	i	i	?	?	i	i
CC(/C=C/c1ccccc1)=N\Nc1nc(-c2ccccc2)cs1	11µM[quencher]	i	i	-85	7.9µM	i
N=C(N)SCP(=O)(c1ccccc1)c1ccccc1	i	i	i	nt	?	?
Cc1ccccc1SCC(=O)N1CCN(c2ccc(C(F)(F)F)cn2)CC1	i	i	?	i	?	i
CCOC(=O)CSc1c(-c2ccc(Cl)cc2)[nH]c2ccccc12	11.2µM[quencher]	i	i	i	i	?
O=C(COC(=O)CNC(=O)C12CC3CC(CC(C3)C1)C2)NC1CCS(=O)(=O)C1 (stereo not given)	i	i	i	?	i	i
O=C(CCCn1c(=O)c2cccn2c2ccc(F)cc21)NCCc1ccccc1	i	i	?	nt	i	i
Cc1ccc(-c2ccc(/C=C3\C(=O)ON=C3c3ccccc3)o2)c([N+](=O)[O-])c1	?	i	i	i	16µM	i
CC1(C)c2ssc(=S)c2-c2ccccc2N1C(=O)CSC1=NCCS1	?	i	i	?	?	i
O=C(NNS(=O)(=O)c1ccccc1)C1CCN(S(=O)(=O)c2ccccc2)CC1	i	i	i	i	i	i
CCSc1nc2sc3c(c2c(=O)[nH]1)CCCC3	i	i	i	i	i	i
Cc1ccc(Oc2cc(NC(=O)CCCn3nc([N+](=O)[O-])cc3C)cc([N+](=O)[O-])c2)cc1	10µM[quencher]	i	i	i	i	i
Fc1c(F)c(C(F)(F)F)c(F)c(F)c1N/N=C\c1cccs1	7.9µM[quencher]	i	i	i	i	i
CSc1nc2cc(Oc3cccc(Cl)c3Cl)c(Cl)cc2[nH]1	?	i	i	nt	?	13µM
CCOC(=O)N1CCN(CC(O)COc2ccccc2C(C)(C)C)CC1 (stereo not given)	i	i	i	i	i	i
COc1ccc(NC(=O)c2ccc3c(c2)N(Cc2cccc(Cl)c2)C(=O)c2ccccc2S3(=O)=O)cc1Cl	i	i	i	nt	i	16µM
O=c1c2ccccc2[nH]c(=S)n1CCCN1CCN(C2CCCCC2)CC1	i	i	i	?	i	i
CC1CC2=C(NC(=S)NC2c2ccc(F)cc2)/C(=C/c2ccc(F)cc2)C1 (stereo not given)	i	i	i	i	i	i
COCCCn1c(SCC(=O)N2CC(=O)Nc3ccccc32)nnc1-c1ccoc1C	i	i	i	i	i	i
COc1ccc(CNC(=O)c2cc(C)nc3ccccc23)cc1OC	i	i	i	nt	i	i
CSc1nc(NCCOCCO)c2sc3nc(-c4ccco4)c4c(c3c2n1)CCC4	i	i	?	i	?	i
COc1cc(NC(=O)c2cc3c(Cl)nc4ccccc4c3s2)cc(OC)c1OC	8.9µM[quencher]	i	i	i	?	i
Cc1nc2cc(C(=O)O)ccc2n1C1CCCCC1	i	i	i	-100.0	i	i
CCOc1ccc(N=C/C=C/c2ccccc2)c(O)c1	?	i	i	nt	4.5µM	?
